Assay [1] in a line: anti-His antibody binders, primary screen, artefact control for SMM control protein annotation, biochemical, small-molecule microarray, 635 nm fluorescence (AID 1128).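 Note: score merges feature fluorescence with signal-to-noise for each printed compound spot.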 The following applies: anti-His Alexa647 antibody binding, higher = more signal.
The test system of assay [2] is Human papillomavirus type 1a E7 protein (residues 1-88). The assay can be described thus: HPV1a E7 small-molecule binders, primary screen, biochemical, small-molecule microarray, residues 1-88, 635 nm (AID 1129). The following applies: small-molecule microarray binding, fluorescence 635 nm; higher = more signal.
Assay [3] concerns the target Focal adhesion kinase 1 (Homo sapiens) (UniProt Q05397). The experiment in a line: small-molecule microarray binders of FAK, primary screen, biochemical, 635/667 nm fluorescence, BSA, DTT (AID 1130).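 Note: composite of spot emission at 667 nm and signal to noise over triplicate slides.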 The note with it: PTK2 binding, 635 nm fluorescence, higher = more signal.
Assay [4] concerns Fibrinogen (Alexa647-labelled). The experiment in a line: fibrinogen binders on compound microarrays, profiling panel, artefact control for SMM control-protein annotation, biochemical, small-molecule microarray, 635/667 nm fluorescence (AID 1131).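 Note: z-score merges 667 nm fluorescence with per-spot signal-to-noise over triplicate slides.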 The following applies: fibrinogen-A647 binding fluorescence, higher = more signal.
Assay [5] concerns the target Follistatin (Homo sapiens) (UniProt P19883). The experiment in a line: follistatin binders on small-molecule microarrays, primary screen, biochemical, small-molecule microarray, 635/667 nm fluorescence (AID 1132). The following applies: FST binding, 635 nm fluorescence, higher = more signal.
Assay [6] addresses Fibroblast growth factor 2 (Homo sapiens) (UniProt P09038). The assay can be described thus: FGF2 binders on small-molecule microarrays, primary screen, biochemical, small-molecule microarray, 635/667 nm fluorescence (AID 1133). The following applies: small-molecule microarray binding, FGF2, fluorescence 635/667; higher = more signal.
Assay [7] in a line: mitochondrial membrane potential change in A549 cells, profiling panel, cell-based, JC-1 fluorescence, basal, 24 h, 100 nL (AID 1138).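 Note: A549 lung adenocarcinoma cells under basal conditions with no added stimulus; test concentration not given here.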 The following applies: higher = more signal.
Assay [8] concerns Lefty1. The assay can be described thus: Lefty1 binders on small-molecule microarrays, primary screen, biochemical, small-molecule microarray, 635/667 nm fluorescence (AID 1139). The note with it: small-molecule microarray binding, fluorescence 635/667; higher = more signal.
The subject of assay [9] is wheat germ agglutinin (Triticum aestivum), Alexa647-labelled. The experiment in a line: wheat germ agglutinin binders on compound microarrays, profiling panel, artefact control for SMM control-protein annotation, biochemical, small-molecule microarray, 635/667 nm fluorescence (AID 1140).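 Note: score merges 667 nm feature emission with signal to noise over triplicate slides.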 The following applies: WGA-A647 binding, 635 nm fluorescence, higher = more signal.
Assay [10] concerns the target Luciferin 4-monooxygenase (Photinus pyralis) (UniProt P08659). The assay can be described thus: firefly luciferase enzyme inhibitors, primary screen, biochemical, luminescence, purified enzyme, 2006 set (AID 1141).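 Note: cell-free assay with purified firefly luciferase at 100 ng per well in PBS; test concentration not given here.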 The following applies: SteadyGlo luminescence, 30 min, higher = more signal, called active from +8 up or from −8 down.
The test system of assay [11] is Wnt5a (protein binding on small-molecule microarray). The assay can be described thus: Wnt5a binders on small-molecule microarray, primary screen, biophysical, 635/667 nm fluorescence (AID 1142).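 Note: fluorescence read at 667 nm with signal to noise per printed feature.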 The following applies: 635 nm fluorescence, higher = more signal.
Assay [12] can be described thus: cell viability in Huh7 cells, primary screen, cytotoxicity control for HCV replication inhibitor project, CellTiter-Glo luminescence, basal, 48 h (AID 1143).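 Note: Huh7 hepatoma cells carrying a hepatitis C replication reporter with no stimulus; test concentration not given here.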 The following applies: Huh7 HCV replicon, higher = more signal, called active from +8 up or from −8 down.
Assay [13] can be described thus: P. aeruginosa biofilm formation inhibitors, primary screen, PAO1 strain, BacTiter-Glo luminescence, LB-PBS (AID 1144). The note with it: 12 h, higher = more signal.
Assay [14] is described as follows: CREB reporter modulators without forskolin, primary screen, cell-based, PC12, CRE-LacZ reporter, unstimulated (AID 1145). The following applies: no forskolin, luminescence, 4.5 h, higher = more signal, called active from +8 up or from −8 down.
Assay [15] is described as follows: CREB reporter modulators under forskolin, primary screen, cell-based, PC12, CRE-LacZ reporter, forskolin-stimulated (AID 1146).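 Note: PC12 cells with 6xCRE LacZ reporter stimulated by forskolin 10 µM; beta-galactosidase reporter signal reflecting CREB driven transcription.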 The note with it: luminescence, 4.5 h, higher = more signal, called active from +8 up or from −8 down.
Assay [16] addresses Streptavidin (Streptomyces avidinii) (UniProt P22629). The experiment in a line: streptavidin binders on small-molecule microarray, primary screen, artefact control for SMM compound annotation, biophysical, 635/667 nm fluorescence (AID 1147).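 Note: signal reflects streptavidin binding to arrayed compounds as a control protein.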 The following applies: streptavidin binding, higher = more signal.
Assay [17] in a line: small-molecule binders of probe aInhba, primary screen, biochemical, small-molecule microarray, 635/667 nm fluorescence (AID 1148).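 Note: score merges 667nm spot fluorescence with signal-to-noise for antibody binding to printed compounds.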 The note with it: higher = more signal.
For assay [18], the target named is Torsin-1A (Homo sapiens) (UniProt O14656). The experiment in a line: torsin A binders from cell lysate, primary screen, small-molecule microarray, wild-type, 635/667 nm (AID 1149). The following applies: COS7 hTOR1A-WT lysate, 635 nm fluorescence, higher = more signal.
For assay [19] the target is unchanged. The assay can be described thus: small-molecule binders of mutant TOR1A in lysate, primary screen, cell lysate, small-molecule microarray, COS7 lysate, 635/667 nm fluorescence (AID 1150).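 Note: score pools 667 nm emission and signal to noise measuring lysate protein binding.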 The note with it: COS7 hTOR1A mutant lysate, 635 nm fluorescence, higher = more signal.
The subject of assay [20] is Sonic hedgehog protein (Shh). The experiment in a line: small-molecule binders of Shh protein, primary screen, biochemical, small-molecule microarray, 635/667 nm fluorescence (AID 1151).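 Note: Shh protein binding to compounds spotted on small-molecule microarray slides; score combines spot fluorescence intensity with signal-to-noise across triplicate slides.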 The note with it: small-molecule microarray binding, 635 nm fluorescence; higher = more signal.

The source made the active and inactive calls. Unless noted, the rule behind the calls is not given here.

Sequence of Follistatin (Homo sapiens) (P19883 whole entry, looked up): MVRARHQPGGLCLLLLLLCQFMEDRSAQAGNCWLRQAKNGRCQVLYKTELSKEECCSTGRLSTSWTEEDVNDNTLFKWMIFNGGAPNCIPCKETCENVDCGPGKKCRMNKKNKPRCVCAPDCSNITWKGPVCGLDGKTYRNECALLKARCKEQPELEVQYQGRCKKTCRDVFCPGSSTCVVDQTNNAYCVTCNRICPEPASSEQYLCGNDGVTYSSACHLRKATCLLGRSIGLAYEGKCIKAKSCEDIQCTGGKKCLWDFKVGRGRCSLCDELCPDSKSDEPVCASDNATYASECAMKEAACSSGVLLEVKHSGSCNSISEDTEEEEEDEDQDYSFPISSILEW
Sequence of Streptavidin (Streptomyces avidinii) (P22629 whole entry, looked up): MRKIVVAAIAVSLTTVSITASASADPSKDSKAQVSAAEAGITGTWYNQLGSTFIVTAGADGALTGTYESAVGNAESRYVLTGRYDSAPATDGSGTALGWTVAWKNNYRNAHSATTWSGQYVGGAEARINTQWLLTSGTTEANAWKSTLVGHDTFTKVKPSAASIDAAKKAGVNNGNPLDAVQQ
Sequence of Luciferin 4-monooxygenase (Photinus pyralis) (P08659 whole entry, looked up): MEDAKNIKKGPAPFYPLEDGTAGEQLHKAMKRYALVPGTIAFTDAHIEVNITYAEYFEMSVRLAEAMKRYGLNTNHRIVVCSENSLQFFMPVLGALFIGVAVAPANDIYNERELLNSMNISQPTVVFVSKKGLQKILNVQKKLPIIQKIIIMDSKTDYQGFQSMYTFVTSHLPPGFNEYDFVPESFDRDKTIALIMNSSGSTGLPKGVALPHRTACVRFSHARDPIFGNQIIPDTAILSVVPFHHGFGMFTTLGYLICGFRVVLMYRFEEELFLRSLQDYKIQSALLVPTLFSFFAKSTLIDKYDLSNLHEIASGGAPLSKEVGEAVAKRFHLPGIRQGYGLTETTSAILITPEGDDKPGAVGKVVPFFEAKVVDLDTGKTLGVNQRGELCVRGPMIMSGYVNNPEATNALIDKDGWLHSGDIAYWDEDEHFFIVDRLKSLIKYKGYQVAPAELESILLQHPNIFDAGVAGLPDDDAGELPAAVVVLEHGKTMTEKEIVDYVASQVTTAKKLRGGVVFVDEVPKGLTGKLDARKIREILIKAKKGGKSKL
Sequence of Focal adhesion kinase 1 (Homo sapiens) (Q05397 whole entry, looked up): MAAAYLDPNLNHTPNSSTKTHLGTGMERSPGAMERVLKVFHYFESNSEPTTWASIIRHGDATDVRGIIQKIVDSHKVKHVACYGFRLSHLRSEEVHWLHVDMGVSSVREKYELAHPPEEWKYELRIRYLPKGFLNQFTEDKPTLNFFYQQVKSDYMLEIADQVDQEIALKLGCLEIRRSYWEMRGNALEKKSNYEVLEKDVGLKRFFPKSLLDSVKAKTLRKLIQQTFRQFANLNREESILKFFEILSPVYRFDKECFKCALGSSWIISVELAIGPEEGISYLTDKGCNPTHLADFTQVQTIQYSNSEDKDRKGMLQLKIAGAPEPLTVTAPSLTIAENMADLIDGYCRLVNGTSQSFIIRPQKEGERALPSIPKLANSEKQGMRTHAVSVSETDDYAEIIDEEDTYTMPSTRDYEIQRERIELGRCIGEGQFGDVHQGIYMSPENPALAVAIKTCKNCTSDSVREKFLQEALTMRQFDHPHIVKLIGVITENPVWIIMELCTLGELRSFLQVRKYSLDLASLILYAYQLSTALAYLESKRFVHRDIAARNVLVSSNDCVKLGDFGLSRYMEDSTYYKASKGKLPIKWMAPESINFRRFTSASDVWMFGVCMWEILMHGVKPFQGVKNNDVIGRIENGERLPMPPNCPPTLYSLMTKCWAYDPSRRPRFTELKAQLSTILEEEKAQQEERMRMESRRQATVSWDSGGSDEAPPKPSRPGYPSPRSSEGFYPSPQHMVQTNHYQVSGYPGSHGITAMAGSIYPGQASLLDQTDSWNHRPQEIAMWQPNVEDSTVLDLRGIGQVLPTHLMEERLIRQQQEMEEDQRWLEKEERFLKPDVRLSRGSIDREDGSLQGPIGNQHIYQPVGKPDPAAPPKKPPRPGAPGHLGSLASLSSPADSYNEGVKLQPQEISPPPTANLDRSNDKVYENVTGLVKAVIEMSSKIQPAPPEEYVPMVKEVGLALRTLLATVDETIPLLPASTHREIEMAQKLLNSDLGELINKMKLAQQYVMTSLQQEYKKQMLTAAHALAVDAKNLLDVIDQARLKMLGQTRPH
Sequence of Torsin-1A (Homo sapiens) (O14656 whole entry, looked up): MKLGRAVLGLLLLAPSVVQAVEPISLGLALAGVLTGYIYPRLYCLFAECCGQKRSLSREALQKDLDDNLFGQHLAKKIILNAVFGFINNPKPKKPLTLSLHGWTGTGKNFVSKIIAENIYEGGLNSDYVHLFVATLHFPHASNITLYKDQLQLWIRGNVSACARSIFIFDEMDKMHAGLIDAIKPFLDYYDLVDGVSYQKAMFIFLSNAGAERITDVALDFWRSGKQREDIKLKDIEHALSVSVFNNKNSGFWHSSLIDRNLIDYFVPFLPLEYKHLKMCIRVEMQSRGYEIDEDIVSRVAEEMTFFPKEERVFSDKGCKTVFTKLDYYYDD
Sequence of Fibroblast growth factor 2 (Homo sapiens) (P09038 whole entry, looked up): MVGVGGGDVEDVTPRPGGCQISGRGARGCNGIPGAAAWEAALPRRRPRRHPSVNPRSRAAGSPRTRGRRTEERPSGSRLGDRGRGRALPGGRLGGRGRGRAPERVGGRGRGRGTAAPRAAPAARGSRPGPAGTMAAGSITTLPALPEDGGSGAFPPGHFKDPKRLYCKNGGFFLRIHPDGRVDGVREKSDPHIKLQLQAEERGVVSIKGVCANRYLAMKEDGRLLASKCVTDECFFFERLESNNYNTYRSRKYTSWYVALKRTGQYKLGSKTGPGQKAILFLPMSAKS

Consider `O=C1NCC(=O)N2[C@@H]1C[C@@H](C(=O)O)[C@H]2c1cccc(OCCO)c1`, for which the composite z-score in assay [1] turned out to be 1.85; in [2] it was 1.34; in [3] it was 4.87; in assay [4] it was 0.654; in assay [5] it was 1.52; in [6] it was 1.5. In addition, the composite z-score in [8] is 1.84; in assay [9], 1.45; in assay [11] it was 2.26; in [16], 2.8; in [17], 2.16; in assay [18], 3.24. Further, the composite z-score in assay [19] turned out to be 3.69; in assay [20], 1.63. Moreover, the z-score was 0.221 in [7]; -0.707 (inactive) in assay [10]; -0.095 (inactive) in assay [12]; 4.41 (inactive) in assay [13]; 0.822 (inactive) in assay [14]; -0.393 (inactive) in assay [15].
As to `O=C1O[C@H](c2ccccc2)[C@H](c2ccccc2)N2[C@H]1[C@@H](C(=O)Nc1nc3ccccc3s1)[C@]1(C(=O)Nc3ccc(C#CCCO)cc31)[C@H]2c1ccc(OCCO)cc1`, the composite z-score worked out at 1.18 in [1]; 1.18 in [2]; 0.232 in assay [3]; 0.9 in assay [4]; 1.43 in assay [5]; 1.15 in assay [6]. Moreover, the composite z-score came out at 1.16 in assay [8]; 1.04 in assay [9]; 0.767 in assay [11]; 1.1 in assay [16]; 0.532 in [17]; 1.15 in assay [18]. Further, the composite z-score in [19] turned out to be 0.637; in assay [20], 1.05. Also, the z-score is -2.36 in assay [7]; -2.97 (inactive) in assay [10]; -0.218 (inactive) in assay [12]; -0.0404 (inactive) in assay [13]; -0.471 (inactive) in assay [14]; 0.806 (inactive) in [15].
Take `CC(C)(C)OC(=O)CC[C@]1(C(=O)O)N=C(c2ccc(OCCCO)cc2)O[C@H]1c1ccccc1N=[N+]=[N-]`: the composite z-score in [1] is 1.95; in assay [2] it was 0.815; in assay [3] it was 0.238; in assay [4] it was 0.882; in assay [5] it was 0.891; in [6], 0.0606. The composite z-score is -0.811 in assay [8]; 0.963 in assay [9]; 0.629 in assay [11]; 1.32 in assay [16]; 0.825 in assay [17]; -0.09 in assay [18]. In addition, the composite z-score in assay [19] was 0.414; in assay [20] it was -0.815. The z-score was -0.974 in assay [7]; -10.5 (active) in assay [10]; -0.686 (inactive) in [12]; 0.448 (inactive) in assay [13]; -0.38 (inactive) in assay [14]; -0.658 (inactive) in [15].
Regarding `CC(C)(C)OC(=O)CC[C@@]12N=C(c3ccc(OCCCO)cc3)O[C@@H]1c1ccccc1N(CCS(=O)(=O)c1ccccc1)C2=O`, the composite z-score in assay [1] is 2.03; in [2], 1.19; in assay [3], 0.412; in assay [4] it was 0.129; in assay [5], 1.3; in assay [6], 0.109. The composite z-score was 0.644 in assay [8]; 0.653 in [9]; 0.251 in assay [11]; 0.901 in [16]; 0.0737 in [17]; -0.0101 in assay [18]. For the same compound, the composite z-score came to 0.537 in [19] and 1.27 in assay [20]. In addition, the z-score in assay [7] is 0.84; in [10], -7.46 (inactive); in assay [12], -3.45 (inactive); in assay [13], 0.114 (inactive); in assay [14] it was -0.389 (inactive); in [15] it was -1.71 (inactive).
As to `COC(=O)[C@@]1(Cc2ccc(OC)cc2)[C@H]2c3cc(C(=O)N4CCCC4)n(Cc4ccsc4Br)c3C[C@H]2CN1C(=O)c1ccccc1`, the composite z-score was 0.198 in assay [1]; 1.12 in assay [2]; 0.565 in assay [3]; -0.152 in assay [4]; 0.073 in assay [5]; -0.88 in assay [6]. Further, the composite z-score is -0.402 in assay [8]; 0.604 in assay [9]; 0.0185 in assay [11]; 0.161 in assay [16]; 0.19 in [17]; -0.34 in assay [18]. For the same compound, the values for the composite z-score in assay [19] and in assay [20] were 0.185 and -0.658, respectively. Moreover, the z-score in [7] is -0.404; in assay [10], -0.777 (inactive); in assay [12] it was -3.29 (inactive); in assay [13], 0.674 (inactive); in assay [14], 1.72 (inactive); in assay [15], 46.9 (active).
